The whole screen tested about 410,000 compounds, of which about 2,000 (0.49%) were called active. Entries that show only a call come without a potency. Roughly 8% stayed inconclusive and do not appear here. Calls come from the whole dose curve; tested in HEK293 reporter line. Many of the other results were omitted from the sample, so actives are more common in it than they were.
Potency is the fitted concentration of half-maximal effect.

This test can be described thus: qHTS Assay for Foot and Mouth Disease Virus Antivirals: Primary Screen against the MLPCN compound library. Note: nearly all actives have a fitted effect of over 55% in size. The following applies: FMDV antiviral cell-based qHTS; series mostly up to 57.9 µM.
Consider `Nc1nonc1C(=O)NCCNCc1ccc(Cl)c(Cl)c1`, for which the Potency result was “inactive”.

Take `CCC1(c2ccc(F)cc2)NC(=O)N(CC(=O)Nc2cc(S(=O)(=O)N(C)C)ccc2Cl)C1=O` (centres undefined): the Potency entry is “inactive”. Take `O=C(CCS(=O)(=O)c1ccc(Br)cc1)N1CCN(c2ccccc2F)CC1`: the Potency result is “inactive”. In the case of `Cc1cc2oc(C(=O)NC3CCS(=O)(=O)C3)cc(=O)c2cc1C` (centres undefined), the Potency result was “inactive”. For the molecule `COc1ccccc1Nc1cc(C)nc2c(C)ccc([N+](=O)[O-])c12`, the Potency result is “inactive”. In the case of `COc1ccc(CCNC(=O)/C(C#N)=C/c2ccc(OCC(=O)NCC3CCCO3)cc2)cc1OC` (centres undefined), the Potency entry is “inactive”. To `CC(=O)c1sc(NC(=O)C2COc3ccccc3O2)nc1C` (centres undefined) belongs 11.2 µM (active); to `COc1ccccc1N1CCN(c2nc(CNC(=O)c3sc(C)nc3C)nc3ccccc23)CC1`, “inactive”; to `COc1ccc(N2CCN(C(=O)Cn3cnc4c(cnn4-c4ccc(C)cc4)c3=O)CC2)cc1`, “inactive”. On to `O=C(NCCc1ccc(F)cc1)C(=O)NCC(c1cccs1)S(=O)(=O)c1ccccc1` (centres undefined), for which the Potency entry was “inactive”. To `CN(C)c1cccc(F)c1C(=O)NC(=O)Nc1ccc(Cl)cc1` belongs “inactive”; to `Cc1cccc(C(=O)O)c1NC(=O)c1ccc(F)cc1`, “inactive”.

For `Cc1ccc(S(=O)(=O)Nc2c(C)cc([N+](=O)[O-])cc2C)cc1`, the Potency entry is “inactive”. Take `O=S(=O)(c1ccc(Cl)cc1)N1CCc2ccccc21`: the Potency entry is “inactive”. For the molecule `Cc1ccc(CSCC(=O)N(C)CC(=O)Nc2c(Cl)cccc2Cl)cc1`, the Potency result was “inactive”. As to `CCOC(=O)c1cn[nH]c1NC(=S)Nc1ccc(OC)cc1`, the Potency is 17.8 µM (active). Regarding `Cc1cc2ncc(-c3cccs3)nc2cc1C`, the Potency is 11.2 µM (active). The same measure for `Cc1c(NC(=O)CN2CCN(c3cccc(Cl)c3)CC2)c(=O)n(-c2ccccc2)n1C`: “inactive”. As for `CN1/C(=C\C(=O)COC(=O)CNC(=O)c2ccc3ccccc3c2)C(C)(C)c2ccccc21`, the Potency entry is “inactive”. To `Cc1ccc(Nc2sc(C(=O)c3ccccc3)c(N)c2C(=O)Nc2ccc(Cl)cc2)cc1` belongs 15.8 µM (active). To `COc1ccc(-c2cc(-c3ccccc3O)[nH]n2)cc1` belongs “inactive”; to `COc1ccc(Oc2ncc3nc(-c4ccc(Cl)cc4)c(=O)n(CCC#N)c3n2)cc1`, “inactive”. To `CCCCC(=O)N1CCN(c2nc3c(C)c(C)ccc3s2)CC1` belongs “inactive”; to `O=C(NNC(=O)c1ccc2c(=O)n3c(nc2c1)CCC3)c1cccc(Cl)c1`, “inactive”; to `COc1ccc(NC(=O)c2sc3nc(-c4cc5cccc(OC)c5oc4=O)[nH]c(=O)c3c2C)cc1`, “inactive”. Consider `CC(=O)c1sc(NC(=O)c2cc(-c3ccccc3)nn2-c2ccccc2)nc1C`, for which the Potency result was “inactive”. For the molecule `Cc1ccc(N(Cc2cc(=O)[nH]c3ccccc23)C(=O)CCl)cc1`, the Potency was 20 µM (active).

For `Cc1ccc2nc(NC(=O)c3ccco3)sc2c1`, the Potency is 12.6 µM (active). As for `Cc1ccc(C(=O)N(CC(=O)Nc2sc(C)c(C)c2C(N)=O)C2CCCC2)cc1`, the Potency entry is “inactive”.

Regarding `COc1ccc(-c2csc(N3C(=O)CNC3=S)n2)cc1`, the Potency is 10 µM (active). The same measure for `CCN(CC)CCNC(=O)COc1ccc(OC)cc1`: “inactive”. To `CCOC(=O)c1ccc[n+](C(C)C(=O)c2ccc(-c3ccccc3)cc2)c1` (centres undefined) belongs “inactive”. On to `Cc1oc(-c2ccccc2F)nc1CS(=O)(=O)CC(=O)NC1CCCC(C)C1C` (centres undefined), for which the Potency result is “inactive”. The same measure for `COc1ccc(-c2cc3c(=O)n(CC(=O)Nc4cccc(Cl)c4)nc(C)n3n2)cc1`: “inactive”.

`CN1CCN(C(=O)c2cc3nc(-c4ccccc4)cc(C(F)(F)F)n3n2)CC1`: the Potency entry is “inactive”. To `COc1ccc2c(Cl)c(C(=O)OCC(=O)c3ccc4c(c3)NC(=O)CO4)sc2c1Cl` belongs “inactive”; to `Cc1ccc(S(=O)(=O)C2(S(=O)(=O)c3ccc(C)cc3)CC2)cc1`, “inactive”; to `COc1ccc2[nH]cc(CCNc3ccnc(-c4cccnc4)n3)c2c1`, “inactive”.

Turning to `COc1ccc(Nc2nc(N)nc(CN3CCN(c4ccccn4)CC3)n2)cc1`, the Potency entry was “inactive”. Consider `Fc1ccc(CN2CCN3CCCC3C2C2CCCCC2)cc1F` (centres undefined), for which the Potency result was “inactive”. To `CC(C(=O)Nc1cccc(C#N)c1)n1nc(-c2ccccc2)c2c(c1=O)CCCC2` (centres undefined) belongs “inactive”; to `CC1=CN2C(=N)/C(=C/c3ccco3)C(=O)N=C2S1`, 12.6 µM (active); to `O=C(/C=C/c1cc([N+](=O)[O-])ccc1OC(F)F)Nc1cccc([N+](=O)[O-])c1`, “inactive”. To `COc1cccc(-c2cc(C(=O)NC3CC3)c3ccccc3n2)c1` belongs “inactive”; to `CCOc1ccc(NC(=O)CN2C(=O)CCSc3ccc(S(=O)(=O)N4CCCC4)cc32)cc1`, “inactive”; to `Nc1nc2ccccc2n1C(=O)c1ccc(F)cc1`, 12.6 µM (active). The same measure for `Cc1ccc(CC2CC(=O)N(Cc3ccco3)C2=O)cc1` (centres undefined): “inactive”.

For `CCOC(=O)c1sc2ccc(S(=O)(=O)N3CCCCC3)cc2c1N`, the Potency is 17.8 µM (active).

Turning to `CCC(=O)N(Cc1ccc2c(c1)OCO2)Cc1cc2cc(OC)ccc2[nH]c1=O`, the Potency entry is “inactive”. With `CC(=O)C1=C(c2ccc(F)cc2)N(C(C)=O)n2c(nnc2C2CCCCC2)S1`, the Potency result was “inactive”.

As to `Cc1onc(-c2ccc3c(c2)OCO3)c1-c1ccc2[nH]ccc2c1`, the Potency result was “inactive”. As to `CCN(C(=O)COC(=O)/C=C/c1cccc(Br)c1)C1CCS(=O)(=O)C1` (centres undefined), the Potency result was “inactive”. The same measure for `COc1ccc(CN(C(=O)c2oc3cc(C)ccc3c2C)C2CCS(=O)(=O)C2)cc1OC` (centres undefined): “inactive”; for `NC(=O)c1ccsc1NC(=O)CCS(=O)(=O)c1ccc(F)cc1`: “inactive”; for `N#C/C(=C\c1ccc(OCc2ccc(C(=O)O)cc2)cc1)C(=O)N1CCOCC1`: 10 µM (active). To `CCOC(=O)C1(CCOc2ccccc2)CCN(Cc2ccc(OC)c(O)c2)CC1` belongs “inactive”; to `Cc1cccc(C(=O)n2c(=S)nc3cc(C)ccn32)c1`, 11.2 µM (active); to `COc1ccc(-c2nc(NC(=O)c3c(C)noc3C)sc2C)cc1`, “inactive”. Consider `COc1ccc(C(C)(O)c2nc(-c3ccncc3)cs2)cc1` (centres undefined), for which the Potency result is “inactive”. The same measure for `O=C(Nc1ccc(F)cc1F)c1ccc2c(c1)[nH]c(=O)n2Cc1ccc(F)cc1`: “inactive”. Take `O=C(Nc1ccc(Cl)cc1)Nc1ccccc1C(=O)O`: the Potency was 10 µM (active). In the case of `COc1ccc(-c2noc(CCCC(=O)NC3CCCC3)n2)cc1`, the Potency entry was “inactive”.

`COc1ccc2[nH]cc(CCNc3ncncc3-c3ccoc3)c2c1`: the Potency is 22.4 µM (active).

Consider `Cc1nnsc1C(=O)N/N=C/c1ccc2ccccc2c1O`, for which the Potency result was “inactive”. To `CCCCn1c(N)c(N(CCC(C)C)C(=O)c2ccc3c(c2)OCO3)c(=O)[nH]c1=O` belongs “inactive”; to `CC(Sc1nc(C(F)(F)F)nc2ccccc12)C(=O)NC1CCCC1` (centres undefined), “inactive”. To `CCOc1ccc(N2C(=O)S/C(=C\c3cc(OC)c(OC)c(OC)c3)C2=O)cc1` belongs 10 µM (active); to `OCCCCCNc1ncnc2ccccc12`, “inactive”; to `Cc1ccccc1-c1nc(CN2CCC(C(=O)NC3CCN(Cc4ccccc4)CC3)CC2)c(C)o1`, “inactive”.

These data come from PubChem BioAssay AID1347131 (National Center for Advancing Translational Sciences (NCATS), 2019).
